Among the data in PubChem BioAssay (EPA / NIEHS) are AC50 and outcome values, retold here.

The target in test [1] is human Esterase Plasma (ES), BCHE (gene 590) (UniProt P06276). The experiment in a line: NVS_ENZ_hES: NovaScreen (NVS) Enzymatic Assay for human Esterase Plasma (ES) (AID 2283157). Summed up: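 Screening ran at 25 uM in duplicate, followed by singleton concentration series reaching 50 uM for actives. Human plasma protein, colorimetric detection, 0.25 h exposure, DMSO negative control.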
human Esterase Plasma (ES), BCHE (gene 590), sequence (P06276 whole entry, looked up): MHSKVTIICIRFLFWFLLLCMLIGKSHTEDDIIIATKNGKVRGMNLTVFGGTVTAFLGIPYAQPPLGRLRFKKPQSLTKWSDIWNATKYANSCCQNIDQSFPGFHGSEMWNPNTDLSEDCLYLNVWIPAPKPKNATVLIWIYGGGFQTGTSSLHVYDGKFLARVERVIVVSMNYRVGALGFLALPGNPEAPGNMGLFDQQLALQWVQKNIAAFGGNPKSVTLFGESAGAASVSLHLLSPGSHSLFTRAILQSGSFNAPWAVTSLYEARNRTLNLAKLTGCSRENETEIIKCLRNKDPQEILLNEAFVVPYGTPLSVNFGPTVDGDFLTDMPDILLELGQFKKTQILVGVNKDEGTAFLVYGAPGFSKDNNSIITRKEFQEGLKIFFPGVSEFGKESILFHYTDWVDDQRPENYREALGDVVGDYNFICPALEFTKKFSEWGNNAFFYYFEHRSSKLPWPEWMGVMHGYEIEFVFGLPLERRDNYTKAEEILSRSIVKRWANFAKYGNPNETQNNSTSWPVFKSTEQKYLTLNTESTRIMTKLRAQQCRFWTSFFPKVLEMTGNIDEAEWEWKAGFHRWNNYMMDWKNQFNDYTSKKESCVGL

Test [2] addresses human Colony Stimulating Factor 1 Receptor (CSF1R), CSF1R (gene 1436) (UniProt P07333). The experiment in a line: NVS_ENZ_hCSF1R: NovaScreen (NVS) Enzymatic Assay for human Colony Stimulating Factor 1 Receptor (CSF1R) (AID 2283150). Summed up: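 Compounds screened in duplicate at 25 uM, then concentration-response (top 50 uM) for those passing threshold such as 30% inhibition; recombinant CSF1R activity measured 1 h post-dosing via fluorescent substrate/product mobility-shift separation, loss of signal versus DMSO.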

In test [3] the target is human FYN Proto-Oncogene, Src family Tyrosine Kinase (Fyn), FYN (gene 2534) (UniProt P06241). The test is described as follows: NVS_ENZ_hFyn: NovaScreen (NVS) Enzymatic Assay for human FYN Proto-Oncogene, Src family Tyrosine Kinase (Fyn) (AID 2283161). Summed up: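 Cell-free kinase activity read by fluorescence after mobility-shift separation of substrate and product, 1 h post-dose. Initial single concentration 25 uM in duplicate, then concentration-response follow-up; DMSO baseline.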
human FYN Proto-Oncogene, Src family Tyrosine Kinase (Fyn), FYN (gene 2534), sequence (P06241 whole entry, looked up): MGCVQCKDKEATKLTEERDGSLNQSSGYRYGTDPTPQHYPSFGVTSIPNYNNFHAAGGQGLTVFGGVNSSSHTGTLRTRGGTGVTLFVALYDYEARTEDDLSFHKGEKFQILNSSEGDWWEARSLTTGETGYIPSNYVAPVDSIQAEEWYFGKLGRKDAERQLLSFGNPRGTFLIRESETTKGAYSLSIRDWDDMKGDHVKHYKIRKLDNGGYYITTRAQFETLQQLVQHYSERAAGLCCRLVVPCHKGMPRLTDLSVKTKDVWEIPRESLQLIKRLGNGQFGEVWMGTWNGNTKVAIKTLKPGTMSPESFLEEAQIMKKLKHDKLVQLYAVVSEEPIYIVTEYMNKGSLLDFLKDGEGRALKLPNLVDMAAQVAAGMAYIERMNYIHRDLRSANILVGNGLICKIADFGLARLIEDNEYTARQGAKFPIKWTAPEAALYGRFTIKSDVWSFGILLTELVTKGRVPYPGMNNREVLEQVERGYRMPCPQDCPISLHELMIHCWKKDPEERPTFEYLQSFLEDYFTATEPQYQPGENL

For test [4], the target named is human Elastase, ELANE (gene 1991) (UniProt P08246). The experiment in a line: NVS_ENZ_hElastase: NovaScreen (NVS) Enzymatic Assay for human Elastase (AID 2283153). The procedure, abridged: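 Concentration-response to 50 uM max, run singly for chemicals passing a threshold (e.g., 30% inhibition) in a duplicate 25 uM single-point screen. Neutrophil-derived human elastase, absorbance read-out of enzyme activity at 1.5 h; DMSO baseline.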
human Elastase, ELANE (gene 1991), sequence (P08246 whole entry, looked up): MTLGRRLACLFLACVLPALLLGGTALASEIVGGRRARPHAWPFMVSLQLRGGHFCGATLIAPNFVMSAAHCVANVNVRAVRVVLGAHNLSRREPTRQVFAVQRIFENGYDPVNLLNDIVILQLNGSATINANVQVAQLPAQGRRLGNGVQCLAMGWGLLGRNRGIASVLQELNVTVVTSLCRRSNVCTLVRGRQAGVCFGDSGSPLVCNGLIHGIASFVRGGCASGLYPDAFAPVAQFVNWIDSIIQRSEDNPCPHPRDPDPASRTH

In test [5] the target is human Ephrin type-A Receptor 1 (EphA1), EPHA1 (gene 2041) (UniProt P21709). The experiment in a line: NVS_ENZ_hEphA1: NovaScreen (NVS) Enzymatic Assay for human Ephrin type-A Receptor 1 (EphA1) (AID 2283158).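 Further: activity is signal loss versus DMSO meaning EphA1 kinase inhibition.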 Summed up: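 Chemicals first tested in duplicate at 25 uM against recombinant EphA1 with a fluorescent substrate; those passing threshold went to singleton dose-response topping at 50 uM. Activity read 1 h later as mobility-shift fluorescence, loss of signal relative to DMSO.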
human Ephrin type-A Receptor 1 (EphA1), EPHA1 (gene 2041), sequence (P21709 whole entry, looked up): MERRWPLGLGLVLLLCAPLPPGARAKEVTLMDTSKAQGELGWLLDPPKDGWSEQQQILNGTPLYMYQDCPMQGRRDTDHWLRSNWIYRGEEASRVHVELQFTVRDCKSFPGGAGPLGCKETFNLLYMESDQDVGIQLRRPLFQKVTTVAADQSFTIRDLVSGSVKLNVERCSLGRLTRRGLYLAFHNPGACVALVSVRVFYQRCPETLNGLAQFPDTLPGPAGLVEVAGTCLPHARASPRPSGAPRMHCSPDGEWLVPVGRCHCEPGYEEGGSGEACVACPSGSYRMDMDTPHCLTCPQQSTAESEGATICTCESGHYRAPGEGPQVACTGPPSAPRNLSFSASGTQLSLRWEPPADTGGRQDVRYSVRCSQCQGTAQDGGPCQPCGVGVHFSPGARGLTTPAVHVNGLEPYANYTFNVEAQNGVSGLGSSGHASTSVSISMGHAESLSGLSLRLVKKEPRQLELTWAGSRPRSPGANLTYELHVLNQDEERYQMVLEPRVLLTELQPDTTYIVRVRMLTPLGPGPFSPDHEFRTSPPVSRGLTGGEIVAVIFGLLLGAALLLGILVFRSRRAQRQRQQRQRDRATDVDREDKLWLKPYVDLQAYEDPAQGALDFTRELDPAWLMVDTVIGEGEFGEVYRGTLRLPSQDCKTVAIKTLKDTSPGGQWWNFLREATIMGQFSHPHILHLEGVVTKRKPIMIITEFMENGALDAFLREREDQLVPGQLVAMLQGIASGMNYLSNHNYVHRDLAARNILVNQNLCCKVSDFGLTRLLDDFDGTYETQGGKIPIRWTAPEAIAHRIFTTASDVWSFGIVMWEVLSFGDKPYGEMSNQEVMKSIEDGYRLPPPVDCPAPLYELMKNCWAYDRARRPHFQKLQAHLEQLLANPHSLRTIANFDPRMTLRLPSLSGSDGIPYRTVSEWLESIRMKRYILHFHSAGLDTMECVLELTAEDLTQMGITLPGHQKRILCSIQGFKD

Test [6] deals with Histone deacetylase 3 (Homo sapiens) (UniProt O15379). The test is described as follows: NVS_ENZ_hHDAC3: NovaScreen (NVS) Enzymatic Assay for human Histone Deacetylase 3 (HDAC3) (AID 2283163). The procedure, abridged: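 Cell-free enzyme format: loss of fluorescent product after mobility-shift separation, 1 h incubation, recombinant human HDAC3. Single 25 uM duplicate screen first, then concentration series to a 50 uM top for hits; DMSO as baseline.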
Histone deacetylase 3 (Homo sapiens), sequence (O15379 whole entry, looked up): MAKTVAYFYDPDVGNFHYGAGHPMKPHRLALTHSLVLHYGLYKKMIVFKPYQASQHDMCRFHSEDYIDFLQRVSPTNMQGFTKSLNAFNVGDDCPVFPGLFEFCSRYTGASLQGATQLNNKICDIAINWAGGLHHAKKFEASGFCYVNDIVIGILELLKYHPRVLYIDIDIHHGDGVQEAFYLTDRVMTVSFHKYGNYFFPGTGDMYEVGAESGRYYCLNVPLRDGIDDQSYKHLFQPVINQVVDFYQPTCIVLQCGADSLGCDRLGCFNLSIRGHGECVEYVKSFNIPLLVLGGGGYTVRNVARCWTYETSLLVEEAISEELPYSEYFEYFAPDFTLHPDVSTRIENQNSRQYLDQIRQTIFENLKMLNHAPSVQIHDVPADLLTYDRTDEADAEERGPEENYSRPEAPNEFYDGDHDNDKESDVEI

For test [7], the target named is human Caspase 8 (CASP8), CASP8 (gene 841) (UniProt Q14790). The experiment in a line: NVS_ENZ_hCASP8: NovaScreen (NVS) Enzymatic Assay for human Caspase 8 (CASP8) (AID 2283146). The procedure, abridged: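 The primary screen tested compounds in duplicate at a single 25 uM concentration, with actives followed up in concentration series. Activity of recombinant (E. coli) protease was measured by fluorescence 1 h post-dose, as signal loss against DMSO.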
human Caspase 8 (CASP8), CASP8 (gene 841), sequence (Q14790 whole entry, looked up): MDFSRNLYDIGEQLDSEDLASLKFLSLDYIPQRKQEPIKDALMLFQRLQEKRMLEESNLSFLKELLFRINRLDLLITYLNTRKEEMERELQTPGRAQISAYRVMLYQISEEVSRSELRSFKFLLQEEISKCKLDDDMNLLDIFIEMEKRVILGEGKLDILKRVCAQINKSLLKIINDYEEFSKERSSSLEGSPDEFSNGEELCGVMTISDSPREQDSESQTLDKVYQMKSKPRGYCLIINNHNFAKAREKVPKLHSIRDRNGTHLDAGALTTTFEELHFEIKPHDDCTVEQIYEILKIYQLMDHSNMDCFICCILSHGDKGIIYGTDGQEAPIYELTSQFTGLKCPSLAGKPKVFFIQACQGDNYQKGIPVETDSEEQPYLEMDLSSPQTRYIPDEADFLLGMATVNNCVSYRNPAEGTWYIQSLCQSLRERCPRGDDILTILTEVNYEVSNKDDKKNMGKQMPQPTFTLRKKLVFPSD

Test [8] addresses human Casein Kinase 1-delta (CK1D), CSNK1D (gene 1453) (UniProt P48730). The test is described as follows: NVS_ENZ_hCK1D: NovaScreen (NVS) Enzymatic Assay for human Casein Kinase 1-delta (CK1D) (AID 2283148). Summed up:
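Recombinant human CK1-delta, cell-free; fluorescent substrate with electrophoretic mobility-shift separation of product, read 1 h after dosing. Single 25 uM duplicate screen, then concentration-response up to 50 uM; loss of signal vs DMSO.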

The target of test [9] is human Dual Specificity Protein Phosphatase 3 (DUSP3), DUSP3 (gene 1845) (UniProt P51452). The test is described as follows: NVS_ENZ_hDUSP3: NovaScreen (NVS) Enzymatic Assay for human Dual Specificity Protein Phosphatase 3 (DUSP3) (AID 2283152).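 Further: phosphatase activity of recombinant human DUSP3 on a fluorogenic substrate without cells.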 As for the experimental part: NVS_ENZ_hDUSP3 is a biochemical, single-readout assay that uses extracted gene-proteins in a cell-free assay. Measurements were taken 0 hour after chemical dosing in a 96-well plate.NVS_ENZ_hDUSP3 is one of one assay component(s) measured or calculated from the NVS_ENZ_hDUSP3 assay. It is designed to make measurements of enzyme activity, a form of enzyme reporter, as detected with fluorescence intensity signals by Fluorescence technology.Data from the assay component NVS_ENZ_hDUSP3 was analyzed into 1 assay endpoint. This assay endpoint, NVS_ENZ_hDUSP3, was analyzed in the positive analysis fitting direction relative to DMSO as the negative control and baseline of activity. Using a type of enzyme reporter, loss-of-signal activity can be used to understand changes in the enzymatic activity as they relate to the gene DUSP3. Furthermore, this assay endpoint can be referred to as a primary readout, because this assay has produced multiple assay endpoints where this one serves a enzymatic activity function. To generalize the intended target to other relatable targets, this assay endpoint is annotated to the phosphatase intended target family, where the subfamily is dual-specific phosphatase.
human Dual Specificity Protein Phosphatase 3 (DUSP3), DUSP3 (gene 1845), sequence (P51452 whole entry, looked up): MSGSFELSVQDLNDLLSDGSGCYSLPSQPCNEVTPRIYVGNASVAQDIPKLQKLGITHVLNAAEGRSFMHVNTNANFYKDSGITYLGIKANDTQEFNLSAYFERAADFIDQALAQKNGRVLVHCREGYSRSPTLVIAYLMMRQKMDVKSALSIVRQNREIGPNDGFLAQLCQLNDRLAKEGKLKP
Binding assays used specific radioligands (tritiated, iodinated) with non-radioactive competitive displacement ligands in agonist or antagonist protocols (as indicated) and various reference compounds and inhibitors to titrate specific binding to receptors and transporters. Most enzyme assays (CYPs, kinases, phosphatases, proteases, HDACs) used recombinant protein and specific substrates (fluorescence mostly, some colorimetric and radioactive) and inhibitors, followed by a biochemical separation of substrate and product. All assays for the biochemical HTS were initially run in duplicate at a single concentration (10 uM for CYP450 assays and 25 uM for all others). […] Each assay was run with positive and negative controls, and concurrent controls on every plate. The follow-up (secondary) screen tested active chemical-pairs in concentration series, as well as a few additional assays not tested in the primary screen, some selected negative inactives, and several cases re-run in the concentration series for confirmatory purposes.

Test [10] concerns the target CDK2 (gene 1017) (UniProt P24941). The experiment in a line: NVS_ENZ_hCDK2: NovaScreen (NVS) Enzymatic Assay for human Cyclin-Cependent Kinase 2 (CDK2) (AID 2283144). Summed up:
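Compounds screened in duplicate at 25 uM, then in singleton concentration-response to a maximum of 50 uM, against recombinant CDK2; kinase activity read 1 hr after dosing by fluorescence with mobility-shift separation of substrate and product.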

Results filed as inconclusive are left out. Calls of active or inactive are those of the source. How the source made its calls: active means hit-call score of the fitted dose curve at least 0.9, where 1 is the maximum; inconclusive means response in the unintended direction; inactive means score below 0.9.

human Casein Kinase 1-delta (CK1D), CSNK1D (gene 1453), sequence (P48730 whole entry, looked up): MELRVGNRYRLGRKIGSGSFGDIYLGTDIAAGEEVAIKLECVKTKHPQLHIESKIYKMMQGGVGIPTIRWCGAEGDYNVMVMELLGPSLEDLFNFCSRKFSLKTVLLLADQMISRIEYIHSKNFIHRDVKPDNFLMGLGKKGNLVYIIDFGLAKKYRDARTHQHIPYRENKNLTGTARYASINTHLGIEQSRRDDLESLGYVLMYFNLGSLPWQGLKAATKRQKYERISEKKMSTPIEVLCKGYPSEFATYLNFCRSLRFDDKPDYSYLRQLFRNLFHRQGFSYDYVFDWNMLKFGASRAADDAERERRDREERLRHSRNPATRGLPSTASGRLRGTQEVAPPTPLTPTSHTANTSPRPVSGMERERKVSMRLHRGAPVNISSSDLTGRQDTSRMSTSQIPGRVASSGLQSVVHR
human Colony Stimulating Factor 1 Receptor (CSF1R), CSF1R (gene 1436), sequence (P07333 whole entry, looked up): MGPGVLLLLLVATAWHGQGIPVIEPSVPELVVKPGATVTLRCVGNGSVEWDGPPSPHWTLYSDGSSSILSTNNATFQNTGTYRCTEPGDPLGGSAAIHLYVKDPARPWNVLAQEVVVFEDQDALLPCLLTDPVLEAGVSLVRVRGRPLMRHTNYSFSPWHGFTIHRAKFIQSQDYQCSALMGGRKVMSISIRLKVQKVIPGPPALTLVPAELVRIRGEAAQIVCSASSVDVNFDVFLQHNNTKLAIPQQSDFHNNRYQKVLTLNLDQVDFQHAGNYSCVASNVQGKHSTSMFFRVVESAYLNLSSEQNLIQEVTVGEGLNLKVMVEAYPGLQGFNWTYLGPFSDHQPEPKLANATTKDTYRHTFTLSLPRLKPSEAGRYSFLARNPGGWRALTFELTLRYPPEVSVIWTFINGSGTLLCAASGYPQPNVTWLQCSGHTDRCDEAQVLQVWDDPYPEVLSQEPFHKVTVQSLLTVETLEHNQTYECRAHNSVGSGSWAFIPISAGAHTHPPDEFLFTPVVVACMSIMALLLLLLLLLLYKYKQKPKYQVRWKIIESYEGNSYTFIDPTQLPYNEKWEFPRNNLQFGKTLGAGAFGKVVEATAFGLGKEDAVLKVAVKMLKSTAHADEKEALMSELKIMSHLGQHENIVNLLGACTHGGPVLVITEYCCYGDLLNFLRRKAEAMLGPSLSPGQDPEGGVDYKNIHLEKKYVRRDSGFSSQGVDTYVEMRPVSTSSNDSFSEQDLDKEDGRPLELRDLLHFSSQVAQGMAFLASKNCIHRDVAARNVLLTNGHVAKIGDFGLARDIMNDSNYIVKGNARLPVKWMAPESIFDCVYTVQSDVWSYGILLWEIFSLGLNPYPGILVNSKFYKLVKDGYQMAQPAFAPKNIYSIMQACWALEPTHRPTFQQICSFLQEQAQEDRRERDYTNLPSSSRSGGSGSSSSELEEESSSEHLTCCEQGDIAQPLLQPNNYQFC

What is called AC50 is the concentration at which the activity in the assay is half-maximal. Regarding `CN(C)C(=O)NC1(c2ccccc2)CCN(CC[C@@]2(c3ccc(F)c(F)c3)CN(C(=O)c3ccccc3)CCO2)CC1`, the AC50 in [1] was 19.1 µM (active).
Take `O=C(O)CC(O)(CC(=O)O)C(=O)O`: the outcome in [2] and in test [3] was inactive.
Take `CC(C)(O)c1ccc(CNC(=O)c2cccnc2Oc2ccc(F)cc2)cc1`: the result in test [4] was inactive.
Regarding `CCCCc1nc2cccnc2n1Cc1ccc(-c2ccccc2-c2nnn[nH]2)cc1`, the result in test [5] was inactive. Also, in [6], the concentration at half-maximal activity (AC50) is 17.2 µM (active).
As to `CC(C)c1cccc(C(C)C)c1`, the result in test [7] was inactive.
Turning to `CN(C)C(=O)NC1(c2ccccc2)CCN(CCC[C@]2(c3ccc(Cl)c(Cl)c3)CCCN(C(=O)c3ccccc3)C2)CC1`, the call in [8] and in [2] was inactive. In addition, the AC50 in test [1] is 5.89 µM (active).
Regarding `CN(C)CCCN1c2ccccc2Sc2ccc(Cl)cc21`, the concentration at half-maximal activity (AC50) in test [9] is 10.7 µM (active); in [1], 7.76 µM (active). Besides, the compound was called inactive in [5].
As for `O=C(O)c1[nH]n(-c2ccc(S(=O)(=O)O)cc2)c(=O)c1N=Nc1ccc(S(=O)(=O)O)cc1`, the AC50 in test [7] was 7.11 µM (active).
Consider `COC(=O)[C@H]1[C@H]2C[C@@H]3c4[nH]c5cc(OC)ccc5c4CCN3C[C@H]2C[C@@H](OC(=O)c2cc(OC)c(OC)c(OC)c2)[C@@H]1OC`, for which the half-maximal activity concentration (AC50) in [9] is 24.6 µM (active).
In the case of `O=C(N[C@@H](c1ccccc1)[C@@H]1CCCCN1)c1cccc(C(F)(F)F)c1Cl`, the call in test [8] and in test [2] was inactive. For the same compound, the concentration at half-maximal activity (AC50) in test [1] was 20.8 µM (active).
For `CCN(CC)CCOc1ccc(C(=C(Cl)c2ccccc2)c2ccccc2)cc1`, the call in [1] and in test [5] was inactive. Also, the AC50 in [3] was 33.6 µM (active); in test [6], 4.17 µM (active).
`CN(C)CCCN(C)CCCN(C)C`: the AC50 in test [1] was 31.8 µM (active).
As for `O=C(Oc1ccccc1)c1cccc(C(=O)Oc2ccccc2)c1`, the result in [10] and in test [8] was inactive.
In the case of `CC(N)=O`, the outcome in [8] was inactive.
As for `Cn1cnc2c1c(=O)[nH]c(=O)n2C`, the compound was called inactive in test [1].
On to `CCc1cc(C2=C(C(=O)O)N(c3ccccc3C(F)(F)F)S(=O)(=O)c3ccccc32)cc2c1OCO2`, for which the half-maximal activity concentration (AC50) in test [4] is 8.94 µM (active).
Regarding `CS(=O)(=O)c1ccc([C@@H](C[C@H]2CCC(=O)C2)C(=O)Nc2cnccn2)cc1Cl`, the result in test [5] was inactive.
On to `CCC(C)N(C)C(=O)c1cc2ccccc2c(-c2ccccc2Cl)n1` (configuration not stated), for which, in test [1], the AC50 is 9.91 µM (active).
On to `C#CC(O)C(CC)CCCC` (configuration not stated), for which, in test [5], the call was inactive.
Consider `CCCCC(CC)COC(=O)CCCCCCCC(=O)OCC(CC)CCCC` (configuration not stated), for which the AC50 in [4] is 6.97 µM (active).
In the case of `CSc1ccc(Oc2ccc(S(N)(=O)=O)cc2CN(C)C)cc1C`, the AC50 in test [1] is 0.108 µM (active).
As to `O=C1c2c(O)cccc2Cc2cccc(O)c21`, the AC50 in test [7] is 7.92 µM (active); in [4], 4.55 µM (active). Further, the compound was called inactive in test [6].
For `Cc1c(C)c2c(c(C)c1O)CCC(C)(COc1ccc(CC3SC(=O)NC3=O)cc1)O2` (configuration not stated), the compound was called inactive in test [9] and in test [1].
As to `O=C(NS(=O)(=O)/C=C/c1cccs1)c1ccc(F)cc1Br`, the compound was classed as inactive in test [5].
In the case of `Cc1ccc(-c2cc(C(F)(F)F)nn2-c2ccc(S(N)(=O)=O)cc2)cc1`, in [1], the compound was called inactive.
For `Cc1cc(Cc2ccc(N)c(C)c2)ccc1N`, in test [4], the call was inactive.
Turning to `C=CCCCCCCCCCCCC`, in test [8], the compound was called inactive.
Turning to `CCCCCCCCCC[N+](C)(C)[O-]`, in test [5], the outcome was inactive.
For the compound `Cc1cc(SC2=C(O)C[C@@](CCc3ccc(N)cc3)(C(C)C)OC2=O)c(C(C)(C)C)cc1CO`, the AC50 in test [1] is 7.01 µM (active).
With `COc1ccc(OC(F)(F)F)cc1CN[C@H]1CCCN[C@H]1c1ccccc1`, the outcome in test [10], in test [8] and in [2] was inactive. In addition, the AC50 in [1] is 1.47 µM (active).
As to `Nc1nc(Cl)nc2c1ncn2[C@H]1C[C@H](O)[C@@H](CO)O1`, in [2], the compound was classed as inactive.
Take `CCCCCCCCCCCCCCOS(=O)(=O)O`: the AC50 in [2] is 9.44 µM (active); in test [9] it was 8.15 µM (active); in test [4], 25.4 µM (active).
